Source: PubChem (National Center for Advancing Translational Sciences (NCATS))
gsp antagonist – qHTS for Antagonists of gsp, the Etiologic Mutation Responsible for Fibrous Dysplasia/McCune-Albright Syndrome: qHTS; gsp-mutant cells, cAMP HTRF, 30 min; hit rate 0.4% among 340,000; Potency, µM (titrated, usually from 76.9 µM), inactives show top-dose activity change, negative = inhibition, actives largely listed as inhibitors; calls by dose curve; cell line not stated here;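 also: intracellular cAMP measured with PDE inhibitor Ro 20-1724 present during compound exposure; % is scaled to controls: 0 for no effect and ±100 for the full control effect; nearly all actives have a fitted effect of over 65% in size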
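Cells in G418 medium, seeded 16-24 h, 37C; buffer exchange to DPBS + 1 mM CaCl2, 0.5 mM MgCl2, 0.05% BSA; cpds in DMSO + […] (300 uM stock), 30 min 37C; HTRF cAMP detection.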
FUS suppressor – qHTS for Suppressors of FUS Proteinopathy: Primary screen using FUS-linked yeast assay | hit rate 0.24% among 390,000 | S. cerevisiae FUS-expressing, growth rescue, OD600, 24 h | Potency, µM (top dose mostly 76.6 µM), usual class: activators | AID 1347120, 2019;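 also: plate controls were DMSO vehicle for no effect and reference control for full effect; nearly all actives have a fitted effect of over 55% in size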
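Cultures pregrown in 2.5% raffinose medium are shifted to minimal medium containing 2% galactose to express toxic FUS. Compounds are tested at several concentrations. After 24hr at 30C, growth is quantified at 600 nm absorbance.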
ALOX12 inh – Primary qHTS assay for inhibitors of human arachidonate 12S-lipoxygenase (ALOX12): Round 2; Polyunsaturated fatty acid lipoxygenase ALOX12 (Homo sapiens), P18054; purified 12hLO, xylenol orange hydroperoxide absorbance; Potency, µM (top dose mostly 108 µM), for the others: top-dose activity change, negative = inhibition, actives largely listed as inhibitors; hit rate 1.1% among 580,000; AID 1671190, 2021; also: % is scaled to controls: 0 for no effect and ±100 for the full control effect
Target sequence (P18054 whole entry, looked up): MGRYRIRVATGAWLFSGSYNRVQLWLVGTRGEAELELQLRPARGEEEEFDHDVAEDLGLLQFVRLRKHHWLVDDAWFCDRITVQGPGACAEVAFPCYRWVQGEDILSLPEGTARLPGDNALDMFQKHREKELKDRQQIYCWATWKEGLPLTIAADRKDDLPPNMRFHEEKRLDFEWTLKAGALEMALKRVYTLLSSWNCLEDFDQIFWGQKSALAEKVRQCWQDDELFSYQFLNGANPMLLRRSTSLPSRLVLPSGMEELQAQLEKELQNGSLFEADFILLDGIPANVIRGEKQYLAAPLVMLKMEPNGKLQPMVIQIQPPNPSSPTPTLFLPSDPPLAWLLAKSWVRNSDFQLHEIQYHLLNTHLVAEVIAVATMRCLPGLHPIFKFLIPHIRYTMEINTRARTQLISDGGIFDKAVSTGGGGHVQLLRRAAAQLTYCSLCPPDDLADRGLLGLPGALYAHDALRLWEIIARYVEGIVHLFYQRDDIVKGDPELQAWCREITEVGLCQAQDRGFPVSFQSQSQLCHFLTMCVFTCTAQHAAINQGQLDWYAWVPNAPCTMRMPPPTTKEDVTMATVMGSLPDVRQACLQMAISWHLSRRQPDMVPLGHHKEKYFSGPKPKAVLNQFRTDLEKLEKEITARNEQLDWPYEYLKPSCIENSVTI
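Hydroperoxide product was detected by ferrous iron/xylenol orange as the 573 to 405 nm absorbance ratio. Arachidonic acid at 40 uM (final) was turned over for 30 min at room temperature by 150 nM human 12hLO, pH 7.0 Hepes buffer, after 15 min compound preincubation.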
Mito fusion yeast – qHTS Assay for Small Molecule Inhibitors of Mitochondrial Division or Activators of Mitochondrial Fusion | AID 485298, 2010 | S. cerevisiae fusion-defective mutant growth rescue, CellTiterGlo 48 h | hit rate 0.23% among 320,000 | Potency, µM (doses to about 46.1 µM), for inactives: top-dose growth rescue (activation), usual class: activators; also: % of control where 0% means no effect; nearly all actives have a fitted effect of over 45% in size
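Growth-rescue viability read-out: after 48 h at the non-permissive 37C in glycerol/ethanol YPEG, yeast mitochondrial fusion mutants are measured by CellTiterGlo luminescence; compounds (23 nl pinned per well) restoring growth score as division inhibitors or fusion activators.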
gsp agonist – qHTS for Agonist of gsp, the Etiologic Mutation Responsible for Fibrous Dysplasia/McCune-Albright Syndrome: qHTS | gsp mutant cells, cAMP HTRF, 30 min | Potency, µM (titrated, usually from 76.9 µM), inactives show top-dose activation (cAMP increase), hits mostly activators | hit rate 0.13% among 340,000 | AID 624287, 2012; active = well fitted activation curve with a large enough effect; inconclusive = small, poorly fitted or top-dose-only effect, or another doubt; inactive = no such curve, though single readings can be large or run the other way; cell line not stated here;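 also: phosphodiesterase inhibitor Ro 20-1724 added with compounds to block cAMP breakdown; nearly all actives have a fitted effect of over 60% in size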
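Cells in DMEM/10% FBS with G418 were pretreated with compounds in DMSO plus […] (300 uM stock) for 30 min at 37C. cAMP was measured by HTRF (cAMP-d2 plus anti-cAMP antibody-K) after 30 min at room temperature.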
* = called active by the depositor; i = inactive; u = inconclusive; x = not tested or not shown; [ ] = another dose, or the depositor's remark. Compounds with a hit are over-represented: about 1.6% of the library has one in this group of screens. Unless noted, calls follow the shape of the dose curve; as a rule, active = well fitted curve in the direction sought with a large enough effect; inconclusive = small, poorly fitted or top-dose-only effect, or another doubt; inactive = no such curve, though single readings can be large; an effect the other way counts as inactive or inconclusive. Potency is read from the fitted curve at half-maximal effect.

SMILES	gsp antagonist	FUS suppressor	ALOX12 inh	Mito fusion yeast	gsp agonist
Cc1nn(-c2ccccc2)c(C)c1NC(=O)COc1ccc(Br)cc1Cl	35µM*	i	-8%	13%	-2%[15.4 µM]
Clc1cccc(N/N=C/C(Br)=C/c2ccccc2)c1	x	x	11µM*	x	x
CC(C)S(=O)(=O)c1nsc2nc(=O)c(/C=C3\C=Nc4ccccc43)c(N)n12	-25%	i	u	-6%	4%
CC(NC(=O)c1cncc(Br)c1)C12CC3CC(CC(C3)C1)C2 (stereo not given)	x	x	-2%	x	x
COC(=O)C1=C(C(=O)OC)[C@]2([C@H]3CC=CCN[C@@H](Cc4ccccc4)C(=O)N3Cc3ccccc3)C=C[C@H]1O2	-17%	22µM*	-11%	x	3%
Cc1ccc(Cl)cc1N1CCN(C(=O)C2CCN(S(=O)(=O)c3c(C)nn(C)c3C)CC2)CC1	40µM*	u	-24%	3%	-5%[15.4 µM]
CCOC(=O)c1sc(N)c(C#N)c1COC(=O)C1CCC1	x	x	-7%	x	x
O=c1[nH]cnc2c1sc1nc(-c3ccccc3)c3c(c12)CCCC3	6%	i	-1%	2%	15%
CCOC(=O)C1CCN(C(=O)CN2C(=O)CSc3ccc(S(=O)(=O)N4CCOCC4)cc32)CC1	5%	i	4%	5%	3.5µM*
c1csc(-c2nc(N3CCCC3)c3ccccc3n2)c1	x	x	51%	x	x
c1ccc(-c2nnc(N3CCN(c4ccccn4)CC3)c3ccccc23)cc1	-13%	u	28%	u	-2%
COc1ccc(S(=O)(=O)N2CCN(c3cc(N4CCCC4)nc(C)n3)CC2)cc1OC	x	x	6%	x	x
CCCC(NC(=O)c1nn(C)c(=O)c2ccccc12)c1ccccc1 (stereo not given)	x	x	0%	x	x
CCOC(=O)N1CCN(C(=O)CSCC(=O)Nc2nc(-c3ccc(OC)cc3)cs2)CC1	28µM*	i	-15%	-4%	-1%
O=C(c1nc(-c2cccc(C(F)(F)F)c2)c2ccccn12)N1CCCC1	x	x	13%	x	x
N=c1c2c(ncn1CCN1CCOCC1)Oc1ccc3ccccc3c1C2c1ccccc1 (stereo not given)	-5%	i	0%	10%	18%
COc1ccccc1CNC(=O)COC(=O)c1ccc(Cl)c(N)c1	11µM*	i	152%	3%	-9%[15.4 µM]
Cc1ccc(CN2C(=O)c3ccccc3Sc3ccc(C(=O)NCc4ccco4)cc32)cc1	x	10µM*	-30%	x	x
Cc1cc(CN(C)C(=O)c2cc(COc3ccc4ncccc4c3)on2)on1	-20%	i	-11%	-3%	19%
C[C@@H]1CN([C@@H](C)CO)C(=O)c2cc(C#CC3CCCCC3)cnc2O[C@@H]1CN(C)S(=O)(=O)c1ccc(F)cc1	x	u	40µM*	x	8%
Cc1c(CC(=O)Nc2nc3ccccc3[nH]2)c(=O)oc2cc(O)ccc12	x	x	-1%	x	x
C(=Nc1ccccc1N=Cc1cccs1)c1cccs1	x	x	5%	x	x
CCCCCCSC1=C(C#N)C(=O)NC2(CCCCC2)S1	12%	i	45µM*	5%	-16%
C[C@@H](c1ccccc1)N1C[C@H](COCc2ccccc2)Oc2cc(N3CCC[C@H]3C(N)=O)ccc2S1(=O)=O	x	u	4%	x	x
CCCCNC(=O)c1ccc(C#N)cc1	x	x	0%	x	x
SMILES	gsp antagonist	FUS suppressor	ALOX12 inh	Mito fusion yeast	gsp agonist
Cc1cc(/C([O-])=C(/C(=S)Nc2ccc(F)cc2)[n+]2ccccc2)c(C)n1-c1ccc(F)cc1	-7%	u	u	-2%	-1%
O=C(NCc1ccccn1)C1c2ccccc2C(=O)N(C2CCCC2)C12CCCCC2 (stereo not given)	x	x	38%	x	x
COc1ccc([C@@H]2[C@@H]3C(=O)N(C(C)(C)C)C(=O)[C@@H]3[C@]3(Cc4ccccc4)C(=O)N(c4cccc(Cl)c4)C(=O)N23)cc1	4%	28µM*	-8%	-4%	-12%
CCOCc1cnc(C)nc1NCC(=O)c1c(C)[nH]c2ccc(OC)cc12	2%	i	13µM*	-2%	7%
O=C(NC12CC3CC(CC(C3)C1)C2)c1ccc(Cl)cc1	x	x	0%	x	x
Cc1sc2nc[nH]c(=O)c2c1-c1ccc(F)cc1	6%	u	-9%	5%	-95%
CC(/C=C/c1ccccc1)=N\NC(=S)NC(C)C	-2%	i	u	-5%	-1%[15.4 µM]
O=[N+]([O-])c1cc(-c2ccc(C(=S)N3CCOCC3)o2)ccc1Cl	-14%	i	13µM*	16%	-25%
CN(CC(=O)Nc1ccc(F)cc1)C(=O)COC(=O)c1cccc(N(C)C)c1	-4%	i	-7%	2%	25µM*
Cc1ccc(OCCCCc2c(C)n[nH]c2C)c(C(C)(C)C)c1	x	x	35µM*	x	x
c1ccc2c(-c3csc(NC4CC4)n3)c[nH]c2c1	x	x	-50%	x	x
Cc1oc2cc3oc(=O)c(CC(=O)N[C@H](C(=O)N[C@@H](C(=O)O)c4ccccc4)C(C)C)c(C)c3cc2c1C	50µM*	i	-9%	-1%	x
Cc1cnc(C)n1C1CCN(S(=O)(=O)c2ccc(C#N)cc2)CC1	x	x	59%	x	x
CCN(CC)c1nc2ccccc2nc1C(C#N)S(=O)(=O)c1ccc(C)cc1 (stereo not given)	x	x	14µM*	x	x
CCOC(=O)c1cc(-c2ccc(S(=O)(=O)Nc3c(C)cccc3C)s2)on1	x	x	6%	x	x
Cc1ccc(NC(=O)C2CCCC2)cc1Cl	3%	i	250%	x	-2%
CC(=O)c1nc(N2C(=O)CC(Cc3ccccc3)C2=O)sc1C (stereo not given)	10%	x	u	5%	16µM*
Cc1ccc(CNC(=O)/C=C/c2ccccc2)o1	x	x	-29%	x	x
OC1(CN2CCN(c3nccs3)CC2)CNCCOC1 (stereo not given)	x	x	10µM*	x	x
COc1ccc2c(C)c(CCC(=O)NCc3ccc4c(c3)OCO4)c(=O)oc2c1	x	x	3%	x	x
COc1ccc(-c2noc(Nc3ccc(OC)c(OC)c3)n2)cc1	x	x	-7%	x	x
O=C(c1ccoc1)N1CCC(Oc2cccc(F)c2)C1 (stereo not given)	x	x	13%	x	x
CNC(=O)C1(N2CCC[C@H]2C(=O)N2CCC[C@@H]2COC)CCCCC1	x	x	22µM*	x	x
Cc1ccc(NP(=O)(c2ccc(N(C)C)cc2NC(=O)c2cccs2)N2CCOCC2)cc1Cl (stereo not given)	-15%	4µM*	-26%	7%	-14%
CSCC[C@@H](C(=O)NCCCCCCCCCCC(=O)N1CCN(C(=O)OC(C)(C)C)CC1)n1cc(CCO)nn1	32µM*	i	-6%	-6%	-23%
O=c1cc(C2=CCOCC2)oc2c(-c3cccc4[nH]ccc34)nccc12	x	x	35µM*	x	x
O=c1[nH]c(=S)[nH]c2c1C(c1ccc(Br)cc1)c1c([nH]c(=S)[nH]c1=O)O2	4%	i	5µM*	14%	1%[15.4 µM]
Cc1ccc(C(Nc2ccccn2)c2ccc3cccnc3c2O)cc1 (stereo not given)	x	i	18µM*	x	x
CCCCN(CC)c1ccc(NS(=O)(=O)c2ccc3c(c2)CCCC3)cc1C(=O)O	x	x	1.6µM*	x	x
